# Many of the other results were omitted from the sample, so hits are more common in it than they were.
# TTR transcr act: TTR transcription activation, primary screen; SH-SY5Y TTR promoter Gaussia luciferase, luminescence; 100% = recombinant luciferase protein wells; activation, % at 16.7 µM; 1.3% of 92,000 active;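 active = activation above the mean of all tested compounds plus 3 SD, cut at about 9.5% in these data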;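 also: cells exposed to compounds for one day before reading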
# TTR inh HuH7: decreases TTR transcription in HuH7 cells in activator counter-screen; shares compounds with TTR transcr act; inhibition, % at 16.7 µM; 4% of 1,100 active; HuH7 TTR promoter-Gaussia luciferase reporter, luminescence;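 active = average inhibition above the solvent-only control wells' mean plus 3 SD, cut at about 15% in these data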;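 also: inhibitors lower well luminescence so higher value means more inhibition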
# TTR act confirm: confirmation of human transthyretin transcription activators. shares compounds with TTR transcr act. SHSY5Y TTR promoter Gaussia luciferase, luminescence; 100% = purified Lucia enzyme wells, no cells. activation, % at 16.7 µM. 1,100 tested, under 10 active;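 active = mean activation above a set limit taken from the earlier primary screen, cut at about 11% in these data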
# A number is an active result; - = inactive.
SMILES,TTR transcr act,others
Cc1csc(NC(=O)CSc2nnc(-c3ccc(Cl)cc3)n2N)n1,44,TTR inh HuH7=-;TTR act confirm=-
C=CCCC(=O)N[C@H]1CC[C@@]23CCCN2C(=O)CCC[C@H]3[C@H]1CCC,-,
CCCCCCCCN1C(=O)[C@@H](CC(=O)N2CCN(C(=O)C3CC3)CC2)C[C@@]2(C(=O)OC)C1=C[C@H](COCc1ccccc1)O[C@@H]2C,-,
O=C(NCc1ccc(F)c(F)c1)C1CCC(=O)N(CCc2ccccc2)C1 (centres undefined),-,
O=C(NCCc1ccc2c(c1)OCO2)c1cc(-c2ccccc2)c(N2CCOCC2)s1,-,
CC(=O)c1sc(-c2ccccc2)cc1NS(=O)(=O)c1ccc(C)cc1,-,
C[C@H]1CN([C@@H](C)CO)S(=O)(=O)c2ccc(Br)cc2O[C@H]1CN(C)C(=O)Cc1ccccc1,-,
C=CCNC(=O)N1CCC(CO)(Cc2ccc(Cl)cc2)CC1,-,
COC(=O)c1ccc(NC(=O)c2cccnc2)cc1,-,
CCCCC(=O)Nc1cc(C)c(NC(=O)c2cccs2)cn1,-,
CCN1C[C@@H]2[C@@H]3C(=O)N(Cc4ccccc4)C(=O)[C@@H]3[C@](C)(C(=O)OC)N2C1=NC1CCCCC1,24.8,TTR inh HuH7=-;TTR act confirm=-
CCOC(=O)[C@]12CCCCC/C=C\1N(CCc1ccc(Cl)cc1)C(=O)[C@H]2CC(=O)NCCC(C)C,-,
O=C(CN1C(=O)NC2(CCCCC2)C1=O)Nc1ccc(N2CCCCC2)cc1,10,TTR inh HuH7=-;TTR act confirm=-
CN(C)c1ccc(C(C(=O)NC2CCCC2)N(C(=O)c2ccco2)C2CC2)cc1 (centres undefined),-,
COc1ccc(-c2cn(CCO)c(-c3ccc(Cl)nc3)n2)cc1,-,
Cc1ccccc1CN1C(=O)C(O)(CC(=O)c2ccncc2)c2ccccc21 (centres undefined),-,
C[C@H](CO)N1C[C@H](C)[C@@H](CN(C)C(=O)c2ccc(F)cc2)Oc2cc(Br)ccc2S1(=O)=O,-,
O=[N+]([O-])c1ccc(-c2cn3c(n2)CCC3)cc1,-,
Cc1ccsc1CNC12CC3CC(CC(C3)C1)C2,9.7,TTR inh HuH7=-;TTR act confirm=-
CC[C@]12c3[nH]c4ccc(Cl)cc4c3CCN1C(=O)[C@@H](CC(=O)NCCCn1ccnc1)C[C@@H]2C(=O)N1CCN(C(=O)C2CC2)CC1,-,
O=S(=O)(Nc1nccs1)c1cnc(Cl)c(Br)c1,-,
CC(NC(=O)c1cc2ccc(C(F)(F)F)cc2nc1N)c1cccc2ccccc12 (centres undefined),-,
CCCc1cc(Nc2ccc(C)cc2)n2ncnc2n1,-,
NC(=O)C1CCN(c2ncc(Br)cn2)CC1,-,
O=C(CSCc1ccc(Cl)cc1)NCc1ccccn1,12,TTR inh HuH7=-;TTR act confirm=-
SMILES,TTR transcr act,others
COc1ccc(CNc2ncnc3cc(OC)c(OC)cc23)cc1,10,TTR inh HuH7=-;TTR act confirm=-
O=C(CCN1C(=O)c2ccccc2C1=O)N1CCN(c2ccccn2)CC1,-,
CN1C(=O)C(O)(CC(=O)c2cccs2)c2ccccc21 (centres undefined),18,TTR inh HuH7=-;TTR act confirm=-
O=C(/C=C/[C@H]1O[C@@H](n2cnc3c(NC(=O)c4ccccc4)ncnc32)[C@H](O)[C@@H]1O)NCc1cccc2ccccc12,-,
COc1ccc(Cn2ccc3ccc(-c4ccc5ccn(C(=O)c6ccccc6OC)c5c4)cc32)cc1,-,
COc1ccc(CN2C(=O)[C@@](O)(c3cccn3C)c3cc(Br)ccc32)cc1,-,
CC(=O)c1cccc(NC(=O)c2cnn3c(C)cc(C)nc23)c1,-,
C=CCN(Cc1ccc(OC)cc1OC)C(C#CCCCC)c1ccccc1 (centres undefined),-,
Cc1cccc(NS(=O)(=O)c2ccc3c(c2)CCC(=O)N3)c1,-,
CC(C)C[C@H]1CNC(=O)C(=O)N1C[C@H](C)NC(=O)Cc1ccccc1,15,TTR inh HuH7=-;TTR act confirm=-
CCOC(=O)[C@]12CCCC3=C1N(CCC3)C(=O)[C@@H](CC(=O)NCCCOC)C2,-,
COc1ccc(N(C(=O)CNC(=O)c2ccco2)C(C(=O)NC2CCCC2)c2ccncc2)cc1 (centres undefined),-,
CCc1noc(C)c1C(=O)N1CCN(S(=O)(=O)c2ccc(Br)cc2)CC1,-,
Cc1ccc2nc(/C(C#N)=C\c3ccc(Oc4ccc([N+](=O)[O-])cn4)cc3)[nH]c2c1,-,
CCCNC(=O)C1(C)CCN(C(=O)c2cccc(C#N)c2)C1 (centres undefined),-,
Cc1ccc(CCNC(=O)CN(C)S(=O)(=O)c2ccc3c(c2)c(=O)n(C)c(=O)n3C)cc1,-,
CCCOc1ccc(C(=O)OCC(=O)c2c(N)n(C)c(=O)n(C)c2=O)cc1OC,-,
